Twelve molecules from PubChem BioAssay (NCATS) can be followed below.

Molecules are shown by their SMILES. Inconclusive results are not listed. Calls of active or inactive are those of the source. Calls come from the whole dose curve; as a rule, active = well fitted curve in the direction sought with a large enough effect; inconclusive = small, poorly fitted or top-dose-only effect, or another doubt; inactive = no such curve, though single readings can be large; an effect the other way counts as inactive or inconclusive.

The nature of assay [1]: qHTS of pediatric cancer cell lines to identify multiple opportunities for drug repurposing: Confirmatory screen for BT-12 cells (AID 1347112).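 Note: viability read after 48 h of compound exposure; nearly all actives have a fitted effect of over 55% in size.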 The method in brief:
(§1)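 Cells (500-1,000/well) rested 5 h, then received compounds for 48 h; metabolically active cells were measured by CellTiter-Glo luminescence. Final concentrations spanned up to 46 µM (MIPE, 11-point) or 0.59 nM-46 µM (NPC, 8-point) in primary screens, 11-point in follow-ups.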
A general note: Quantitative high-throughput screening tests each substance at several concentrations.

Assay [2] is described as follows: qHTS of pediatric cancer cell lines to identify multiple opportunities for drug repurposing: Confirmatory screen for LAN-5 cells (AID 1347113). Note: nearly all actives have a fitted effect of over 65% in size. Summed up:
as §1

Assay [3] can be described thus: qHTS of pediatric cancer cell lines to identify multiple opportunities for drug repurposing: Confirmatory screen for NB-EBc1 cells (AID 1347115).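 Note: cells exposed to compound for 48 h before the viability read; nearly all actives have a fitted effect of over 45% in size.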 The method in brief:
as §1

Assay [4] can be described thus: qHTS of pediatric cancer cell lines to identify multiple opportunities for drug repurposing: Confirmatory screen for BT-37 cells (AID 1347117). Note: nearly all actives have a fitted effect of over 55% in size. Conditions: BT-37 pediatric cancer cells, viability; activity change, negative = cytotoxic: at 45.9 µM (top of the series). The method in brief: as §1
Assay [5] is described as follows: qHTS of pediatric cancer cell lines to identify multiple opportunities for drug repurposing: Confirmatory screen for TC32 cells (AID 1347118).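 Note: cells exposed to compound for 48 h before the read; nearly all actives have a fitted effect of over 65% in size.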 Summed up:
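Measured quantity: luminescence from CellTiter-Glo, reflecting metabolically active TC32 cells following 48 h of compound. Curves came straight from multi-point titrations, with 8 or 11 points in primary and 11 in confirmatory screening.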

Assay [6] is described as follows: qHTS of pediatric cancer cell lines to identify multiple opportunities for drug repurposing: Confirmatory screen for MG 63 (6-TG R) cells (AID 1347119). Note: nearly all actives have a fitted effect of over 55% in size. Summed up: as §1
The nature of assay [7]: qHTS of pediatric cancer cell lines to identify multiple opportunities for drug repurposing: Confirmatory screen for control Hh wild type fibroblast cells (AID 1347121). Note: nearly all actives have a fitted effect of over 70% in size. The method in brief: as §1
Assay [8] in a line: qHTS of pediatric cancer cell lines to identify multiple opportunities for drug repurposing: Confirmatory screen for Rh18 cells (AID 1347125). Note: nearly all actives have a fitted effect of over 55% in size. The method in brief:
as §1

Assay [9] is described as follows: qHTS of pediatric cancer cell lines to identify multiple opportunities for drug repurposing: Confirmatory screen for Saos-2 cells (AID 1347127). Note: nearly all actives have a fitted effect of over 60% in size. Summed up: as §1
The nature of assay [10]: qHTS of pediatric cancer cell lines to identify multiple opportunities for drug repurposing: Confirmatory screen for OHS-50 cells (AID 1347128). Summed up:
as §1

Assay [11] in a line: qHTS of pediatric cancer cell lines to identify multiple opportunities for drug repurposing: Confirmatory screen for SK-N-SH cells (AID 1347129).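 Note: cells exposed to compound for 48 h before viability read; nearly all actives have a fitted effect of over 60% in size.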 Summed up:
as §1

Assay [12] is described as follows: qHTS of pediatric cancer cell lines to identify multiple opportunities for drug repurposing: Confirmatory screen for DAOY cells (AID 1347114). Note: nearly all actives have a fitted effect of over 65% in size. Summed up: (§2)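 Viability measured as metabolically active cells via CellTiter-Glo luminescence following 48 hours of compound exposure, 11-point dilutions in confirmatory testing. 500-1,000 cells/well plated 5 hours before dosing; controls were DMSO and 2.3 µM bortezomib.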

The nature of assay [13]: qHTS of pediatric cancer cell lines to identify multiple opportunities for drug repurposing: Confirmatory screen for U-2 OS cells (AID 1347122). Note: nearly all actives have a fitted effect of over 65% in size. Summed up: as §1
A short description of assay [14]: qHTS of pediatric cancer cell lines to identify multiple opportunities for drug repurposing: Confirmatory screen for Rh41 cells (AID 1347123).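 Note: 48 h compound exposure; nearly all actives have a fitted effect of over 60% in size.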 Summed up:
as §1

The nature of assay [15]: qHTS of pediatric cancer cell lines to identify multiple opportunities for drug repurposing: Confirmatory screen for RD cells (AID 1347124). The method in brief: as §1
Assay [16] in a line: qHTS of pediatric cancer cell lines to identify multiple opportunities for drug repurposing: Confirmatory screen for Rh30 cells (AID 1347126). Note: nearly all actives have a fitted effect of over 55% in size. The method in brief: as §1
Assay [17] can be described thus: qHTS of pediatric cancer cell lines to identify multiple opportunities for drug repurposing: Confirmatory screen for SJ-GBM2 cells (AID 1347116). Note: nearly all actives have a fitted effect of over 60% in size. The method in brief: as §2
Potency is the fitted concentration of half-maximal effect.

For the molecule `CC(=O)ON=C1C(c2c(O)[nH]c3cc(Br)ccc23)=Nc2ccccc21`, the Potency in assay [1] is 18.5 µM (active); in assay [2], 14.7 µM (active); in [3], 16.5 µM (active); in assay [4], 16.5 µM (active); in [5] it was 16.5 µM (active); in assay [6] it was 18.5 µM (active). Besides, the Potency was 13.1 µM (active) in assay [8], 13.1 µM (active) in assay [9], 14.7 µM (active) in assay [10] and 23.5 µM (active) in assay [11]. Besides, in assay [7], the Potency entry was “inactive”.

Consider `CCN(CC)CCNC(=O)c1c(C)[nH]c(C=C2C(=O)Nc3ccc(F)cc32)c1C`, for which the Potency in assay [1] is 33.9 µM (active); in assay [2], 10.7 µM (active); in assay [12] it was 17 µM (active); in assay [6] it was 13.5 µM (active); in [13] it was 24 µM (active); in [14] it was 7.59 µM (active). The Potency was 15.1 µM (active) in [15]; 26.9 µM (active) in assay [8]; 12 µM (active) in assay [16]; 26.9 µM (active) in assay [9]; 10.7 µM (active) in assay [10]; 9.59 µM (active) in assay [11].

As to `CC(=O)O[C@H]1C[C@@H]2CC[C@H]3[C@H]4C[C@H]([N+]5(C)CCCCC5)[C@@H](OC(C)=O)[C@@]4(C)CC[C@@H]3[C@@]2(C)C[C@H]1N1CCCCC1`, the Potency in [1] was 7.37 µM (active); in [2], 4.14 µM (active); in assay [17] it was 14.7 µM (active); in [4], 3.29 µM (active); in [5], 2.33 µM (active); in [14] it was 7.37 µM (active). The Potency in assay [8] was 10.4 µM (active); in [10] it was 16.5 µM (active); in [11], 20.9 µM (active). Moreover, the Potency result in assay [6], in assay [13] and in assay [15] was “inactive” in each case.

For the molecule `Oc1cc(-c2nc(-c3ccccc3)[nH]c2-c2ccncc2)ccc1Cl`, the Potency is 2.33 µM (active) in [1]; 6.57 µM (active) in assay [2]; 7.37 µM (active) in assay [17]; 2.61 µM (active) in assay [4]; 7.37 µM (active) in [5]; 18.5 µM (active) in [13]. Further, the Potency in assay [14] is 16.5 µM (active); in assay [15], 16.5 µM (active); in assay [8], 18.5 µM (active); in [9], 2.61 µM (active); in assay [10], 18.5 µM (active). Besides, in assay [6], the Potency entry is “inactive”.

With `CCCCC(=O)O[C@]1(C(=O)CO)[C@@H](C)C[C@H]2[C@@H]3CCC4=CC(=O)C=C[C@]4(C)[C@@]3(F)[C@@H](O)C[C@@]21C`, the Potency result in [1], in [2], in [12], in assay [17], in assay [4] and in assay [6] was “inactive” throughout. Also, the Potency entry in assay [7], in assay [13], in assay [14], in [15], in assay [8] and in assay [9] was “inactive” each time. Further, the Potency result in assay [10] and in [11] was “inactive” in each case.

For the molecule `FC(F)c1nc2ccccc2n1-c1nc(N2CCOCC2)nc(N2CCOCC2)n1`, the Potency in assay [1] was 1.04 µM (active); in [2], 1.47 µM (active); in assay [4] it was 1.47 µM (active); in assay [5], 0.928 µM (active); in assay [6], 0.928 µM (active); in [13], 4.65 µM (active). Besides, the Potency is 2.93 µM (active) in assay [14]; 8.27 µM (active) in assay [15]; 1.85 µM (active) in assay [8]; 0.827 µM (active) in [9]; 1.65 µM (active) in [10]; 2.35 µM (active) in assay [11]. In addition, the Potency result in assay [17] is “inactive”.

With `Cn1cnc(=N)c2[nH]cnc21`, the Potency entry in assay [1], in assay [2], in assay [12], in assay [4], in assay [5] and in assay [6] was “inactive” each time. The Potency result in assay [7], in assay [8], in assay [9], in assay [10] and in assay [11] was “inactive” throughout.

With `Cc1cnc(Nc2ccc(N3CCN(C)CC3)cc2)nc1Nc1cccc(S(=O)(=O)NC(C)(C)C)c1`, the Potency was 16.5 µM (active) in assay [1]; 7.37 µM (active) in [2]; 18.5 µM (active) in [12]; 5.85 µM (active) in [4]; 2.33 µM (active) in assay [5]; 2.93 µM (active) in [6]. For the same molecule, the Potency in assay [7] was 14.7 µM (active); in assay [14], 3.29 µM (active); in [15] it was 7.37 µM (active); in assay [8] it was 2.93 µM (active); in assay [9], 3.69 µM (active); in assay [10] it was 2.93 µM (active). Besides, the Potency in [11] was 2.35 µM (active).

As to `CC(C)NC[C@@H](C(=O)N1CCN(c2ncnc3c2[C@H](C)C[C@H]3O)CC1)c1ccc(Cl)cc1`, the Potency entry in assay [1], in [12], in assay [17] and in assay [7] was “inactive” each time. For the same molecule, the Potency was 2.93 µM (active) in [2]; 4.14 µM (active) in [5]; 11.7 µM (active) in assay [6]; 0.737 µM (active) in [14]; 8.27 µM (active) in assay [16]; 6.57 µM (active) in assay [9]. Moreover, the Potency in assay [11] was 16.6 µM (active).

For the molecule `COc1ccc(S(=O)(=O)Nc2cccnc2Nc2ccc(O)cc2)cc1`, the Potency is 3.29 µM (active) in assay [1]; 1.65 µM (active) in assay [2]; 0.369 µM (active) in [12]; 1.31 µM (active) in [4]; 0.737 µM (active) in assay [5]; 0.465 µM (active) in assay [6]. In addition, the Potency is 0.827 µM (active) in assay [13], 0.928 µM (active) in assay [15] and 0.522 µM (active) in assay [9]. The Potency entry in assay [7] and in [8] was “inactive” throughout.

Consider `COc1ccc(C=Cc2cc(OC)c(OC)c(OC)c2)cc1NC(=O)[C@H](N)CO`, for which the Potency in [1] is 0.117 µM (active); in [2], 0.414 µM (active); in assay [17], 0.827 µM (active); in assay [4], 0.0737 µM (active); in assay [5] it was 0.0465 µM (active); in [6], 0.0465 µM (active). The Potency in assay [13] was 0.117 µM (active); in assay [14] it was 0.104 µM (active); in assay [15], 0.131 µM (active); in assay [9], 0.0737 µM (active). In addition, the Potency result in assay [7] and in assay [8] was “inactive” throughout.

Consider `CCN(CC)Cc1ccc2cc(COC(=O)Nc3ccc(C(=O)NO)cc3)ccc2c1`, for which the Potency result in assay [1], in assay [2], in assay [12], in [17], in assay [4] and in assay [5] was “inactive” in each case. In addition, the Potency result in [6], in [13], in [14], in [9] and in assay [11] was “inactive” in each case.
